Assay results from ChEMBL document CHEMBL3988442, “University of Dundee, Small-Polar-MMV Screening Library” (2021).
For part of these data: Measured potencies and affinities stand elsewhere.

Experiments:
Design in all cases: scale not given: direction of the effect not stated beside the values
[1] = target: Protein translocase subunit SecA (Escherichia coli (strain K12)) (UniProt P10408); experiment: Assay to Identify E. coli SecA ATPase Inhibitors; assay type: functional; settings: 30 µM
[2] = target: T1, Ubiquitin-activating enzyme e1, putative (Leishmania donovani (strain BPK282A1)) (UniProt E9BSI1); experiment: Leishmania donovani Ubiquitin Activating Enzyme (LdE1); assay type: functional; settings: 30 µM
T1 sequence (whole entry): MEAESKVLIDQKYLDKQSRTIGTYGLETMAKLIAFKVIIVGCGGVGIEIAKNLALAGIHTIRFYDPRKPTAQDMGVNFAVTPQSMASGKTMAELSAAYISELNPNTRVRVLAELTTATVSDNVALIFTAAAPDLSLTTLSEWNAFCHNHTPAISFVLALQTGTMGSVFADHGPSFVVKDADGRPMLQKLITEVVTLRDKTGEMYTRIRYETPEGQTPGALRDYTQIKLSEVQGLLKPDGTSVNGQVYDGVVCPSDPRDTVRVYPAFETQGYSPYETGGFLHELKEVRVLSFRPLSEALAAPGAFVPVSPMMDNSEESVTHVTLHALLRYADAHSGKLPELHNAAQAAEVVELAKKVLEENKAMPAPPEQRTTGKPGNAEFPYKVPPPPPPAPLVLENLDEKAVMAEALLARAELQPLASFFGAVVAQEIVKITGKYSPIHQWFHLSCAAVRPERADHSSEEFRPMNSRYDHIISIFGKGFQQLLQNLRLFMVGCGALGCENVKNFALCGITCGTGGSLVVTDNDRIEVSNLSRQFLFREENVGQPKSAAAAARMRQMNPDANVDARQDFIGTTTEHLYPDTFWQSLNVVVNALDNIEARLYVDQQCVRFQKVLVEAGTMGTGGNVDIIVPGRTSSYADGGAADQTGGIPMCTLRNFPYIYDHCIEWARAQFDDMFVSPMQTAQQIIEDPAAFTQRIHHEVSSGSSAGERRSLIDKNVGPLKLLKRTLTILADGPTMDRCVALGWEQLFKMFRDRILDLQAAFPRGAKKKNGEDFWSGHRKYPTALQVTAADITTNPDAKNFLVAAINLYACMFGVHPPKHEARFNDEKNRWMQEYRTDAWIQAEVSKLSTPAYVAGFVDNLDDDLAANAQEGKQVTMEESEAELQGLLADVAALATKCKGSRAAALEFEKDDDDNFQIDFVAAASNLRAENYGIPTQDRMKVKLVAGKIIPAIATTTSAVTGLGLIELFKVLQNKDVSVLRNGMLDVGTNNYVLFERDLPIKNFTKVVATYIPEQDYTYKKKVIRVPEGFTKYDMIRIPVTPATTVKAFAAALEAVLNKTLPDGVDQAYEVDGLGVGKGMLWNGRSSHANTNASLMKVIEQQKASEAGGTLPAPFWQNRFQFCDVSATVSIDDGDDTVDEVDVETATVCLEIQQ

[3] = target: Sialic acid-binding Ig-like lectin 9 (Homo sapiens) (UniProt Q9Y336); experiment: Hs-Siglec9 ALPHAscreen SOP 20170721; settings: 10 µM
[4] = test system: Trypanosoma cruzi; experiment: Trypanosoma cruzi phosphomannomutase and mannose-1-phosphate guanylyltransferase assay; assay type: functional; settings: 10 µM
[5] = target: T2, Arginase-2, mitochondrial (Homo sapiens) (UniProt P78540); experiment: in vitro enzyme assay to detect the production of urea directly proportional to the activity of Arginase II; assay type: functional; settings: 33.3 µM; note: in the data most compounds retested in dose-response had high values
T2 sequence (whole entry): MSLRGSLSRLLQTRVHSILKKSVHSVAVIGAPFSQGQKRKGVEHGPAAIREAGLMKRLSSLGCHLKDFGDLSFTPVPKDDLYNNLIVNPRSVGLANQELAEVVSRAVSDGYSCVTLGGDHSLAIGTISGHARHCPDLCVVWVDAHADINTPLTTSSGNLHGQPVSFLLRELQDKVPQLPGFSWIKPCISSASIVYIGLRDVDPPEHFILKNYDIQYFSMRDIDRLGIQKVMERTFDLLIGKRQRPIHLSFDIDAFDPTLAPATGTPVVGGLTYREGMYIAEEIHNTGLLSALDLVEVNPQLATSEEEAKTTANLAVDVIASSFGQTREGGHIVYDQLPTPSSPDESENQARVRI

[6] = target: T3, Proteasome subunit beta (Trypanosoma cruzi) (UniProt O96673); experiment: Trypanosoma cruzi proteasome chymotrypsin-like activity (TcProtChymo) assay.; note: in the data most compounds retested in dose-response had high values; assay type: functional; settings: 9.37 µM
T3 sequence (whole entry): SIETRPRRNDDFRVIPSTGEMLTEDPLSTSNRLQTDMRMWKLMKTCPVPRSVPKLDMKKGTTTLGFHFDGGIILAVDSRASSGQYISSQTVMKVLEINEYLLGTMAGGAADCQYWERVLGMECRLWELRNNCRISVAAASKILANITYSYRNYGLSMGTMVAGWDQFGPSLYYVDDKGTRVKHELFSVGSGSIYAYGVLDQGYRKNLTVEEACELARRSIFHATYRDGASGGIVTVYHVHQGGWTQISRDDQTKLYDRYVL

[7] = species on record: Homo sapiens; experiment: To identify inhibition of the IFN signalling (Jak-Stat) pathway via expression of an eGFP reporter gene under the control of an IFN-stimulated response element (ISRE) containing MxA promoter.; assay type: functional; settings: 30 µM
[8] = target: T4, Tyrosyl-tRNA synthetase, putative (Trypanosoma cruzi (strain CL Brener)) (UniProt Q4DSP6); experiment: Trypanosoma cruzi tyrosyl tRNA synthetase (TcYRS) _High Tyrosine SOP; assay type: functional; settings: 30 µM; note: in the data most compounds retested in dose-response had high values
T4 sequence (whole entry): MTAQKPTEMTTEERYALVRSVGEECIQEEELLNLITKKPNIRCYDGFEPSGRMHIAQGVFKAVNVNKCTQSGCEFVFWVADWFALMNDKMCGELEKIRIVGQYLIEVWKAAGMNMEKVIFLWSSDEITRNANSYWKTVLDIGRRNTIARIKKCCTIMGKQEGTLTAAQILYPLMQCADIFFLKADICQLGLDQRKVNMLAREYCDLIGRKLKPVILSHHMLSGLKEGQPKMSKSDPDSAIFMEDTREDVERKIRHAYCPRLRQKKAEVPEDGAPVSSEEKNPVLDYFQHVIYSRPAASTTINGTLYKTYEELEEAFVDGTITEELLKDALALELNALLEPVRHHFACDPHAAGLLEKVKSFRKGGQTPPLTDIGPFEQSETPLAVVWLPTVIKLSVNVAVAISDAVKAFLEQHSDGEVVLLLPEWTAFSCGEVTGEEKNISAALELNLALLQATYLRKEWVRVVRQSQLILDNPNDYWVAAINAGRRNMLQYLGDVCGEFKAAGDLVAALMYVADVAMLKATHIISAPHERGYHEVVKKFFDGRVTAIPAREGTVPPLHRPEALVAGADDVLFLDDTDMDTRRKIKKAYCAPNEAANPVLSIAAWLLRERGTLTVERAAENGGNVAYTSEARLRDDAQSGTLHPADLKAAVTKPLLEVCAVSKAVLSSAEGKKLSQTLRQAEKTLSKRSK

[9] = target: T4, Tyrosyl-tRNA synthetase, putative (Trypanosoma cruzi (strain CL Brener)); experiment: Trypanosoma cruzi tyrosyl tRNA synthetase (TcYRS) SOP; assay type: functional; settings: 30 µM
[10] = target: Chromo domain-containing protein 1 (Saccharomyces cerevisiae (strain ATCC 204508 / S288c) (Baker's yeast)) (UniProt P32657); experiment: ScCHD-1 Enzyme Inhibition Assay; assay type: functional; settings: 30 µM; note: in the data most compounds retested in dose-response had high values
Sequence of Chromo domain-containing protein 1 (Saccharomyces cerevisiae (strain ATCC 204508 / S288c) (Baker's yeast)) (P32657 whole entry, the tested form may be a part): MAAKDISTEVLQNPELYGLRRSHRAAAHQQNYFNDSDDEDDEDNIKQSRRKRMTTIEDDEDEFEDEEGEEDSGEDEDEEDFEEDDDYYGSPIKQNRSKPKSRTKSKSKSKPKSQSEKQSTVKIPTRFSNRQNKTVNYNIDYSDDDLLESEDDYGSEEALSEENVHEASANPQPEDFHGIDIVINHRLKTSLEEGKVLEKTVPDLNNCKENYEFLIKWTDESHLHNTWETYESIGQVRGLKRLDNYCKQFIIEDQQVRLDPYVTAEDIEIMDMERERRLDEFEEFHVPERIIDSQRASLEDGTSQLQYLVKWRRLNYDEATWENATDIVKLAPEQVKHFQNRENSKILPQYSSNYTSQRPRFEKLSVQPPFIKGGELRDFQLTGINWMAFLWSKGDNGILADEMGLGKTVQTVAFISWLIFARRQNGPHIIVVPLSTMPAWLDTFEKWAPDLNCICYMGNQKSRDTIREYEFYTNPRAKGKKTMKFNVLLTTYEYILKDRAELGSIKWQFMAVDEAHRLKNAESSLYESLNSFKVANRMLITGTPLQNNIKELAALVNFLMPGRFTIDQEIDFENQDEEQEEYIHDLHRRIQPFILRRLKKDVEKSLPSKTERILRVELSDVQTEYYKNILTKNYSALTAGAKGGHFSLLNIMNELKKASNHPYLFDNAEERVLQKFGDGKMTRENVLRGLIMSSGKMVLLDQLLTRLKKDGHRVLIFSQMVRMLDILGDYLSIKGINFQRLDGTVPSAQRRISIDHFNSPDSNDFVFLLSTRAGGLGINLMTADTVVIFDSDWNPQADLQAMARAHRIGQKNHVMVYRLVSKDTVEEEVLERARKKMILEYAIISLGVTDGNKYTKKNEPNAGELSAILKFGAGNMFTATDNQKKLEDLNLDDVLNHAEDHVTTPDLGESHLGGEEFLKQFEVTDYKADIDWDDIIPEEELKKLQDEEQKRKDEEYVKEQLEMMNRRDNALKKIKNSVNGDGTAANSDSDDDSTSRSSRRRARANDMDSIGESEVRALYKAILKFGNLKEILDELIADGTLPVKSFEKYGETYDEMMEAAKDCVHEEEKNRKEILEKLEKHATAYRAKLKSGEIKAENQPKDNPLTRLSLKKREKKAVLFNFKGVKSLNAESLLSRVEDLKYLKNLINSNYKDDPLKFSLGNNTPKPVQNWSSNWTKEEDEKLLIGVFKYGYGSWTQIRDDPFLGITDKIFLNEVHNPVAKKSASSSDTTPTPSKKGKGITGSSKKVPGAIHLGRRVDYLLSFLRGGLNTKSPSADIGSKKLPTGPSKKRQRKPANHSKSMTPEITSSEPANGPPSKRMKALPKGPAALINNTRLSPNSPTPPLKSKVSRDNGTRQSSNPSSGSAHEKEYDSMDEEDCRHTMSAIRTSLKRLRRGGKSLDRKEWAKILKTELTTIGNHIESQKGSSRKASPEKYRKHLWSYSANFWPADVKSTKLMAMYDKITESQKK

Sequence of Protein translocase subunit SecA (Escherichia coli (strain K12)) (P10408 whole entry): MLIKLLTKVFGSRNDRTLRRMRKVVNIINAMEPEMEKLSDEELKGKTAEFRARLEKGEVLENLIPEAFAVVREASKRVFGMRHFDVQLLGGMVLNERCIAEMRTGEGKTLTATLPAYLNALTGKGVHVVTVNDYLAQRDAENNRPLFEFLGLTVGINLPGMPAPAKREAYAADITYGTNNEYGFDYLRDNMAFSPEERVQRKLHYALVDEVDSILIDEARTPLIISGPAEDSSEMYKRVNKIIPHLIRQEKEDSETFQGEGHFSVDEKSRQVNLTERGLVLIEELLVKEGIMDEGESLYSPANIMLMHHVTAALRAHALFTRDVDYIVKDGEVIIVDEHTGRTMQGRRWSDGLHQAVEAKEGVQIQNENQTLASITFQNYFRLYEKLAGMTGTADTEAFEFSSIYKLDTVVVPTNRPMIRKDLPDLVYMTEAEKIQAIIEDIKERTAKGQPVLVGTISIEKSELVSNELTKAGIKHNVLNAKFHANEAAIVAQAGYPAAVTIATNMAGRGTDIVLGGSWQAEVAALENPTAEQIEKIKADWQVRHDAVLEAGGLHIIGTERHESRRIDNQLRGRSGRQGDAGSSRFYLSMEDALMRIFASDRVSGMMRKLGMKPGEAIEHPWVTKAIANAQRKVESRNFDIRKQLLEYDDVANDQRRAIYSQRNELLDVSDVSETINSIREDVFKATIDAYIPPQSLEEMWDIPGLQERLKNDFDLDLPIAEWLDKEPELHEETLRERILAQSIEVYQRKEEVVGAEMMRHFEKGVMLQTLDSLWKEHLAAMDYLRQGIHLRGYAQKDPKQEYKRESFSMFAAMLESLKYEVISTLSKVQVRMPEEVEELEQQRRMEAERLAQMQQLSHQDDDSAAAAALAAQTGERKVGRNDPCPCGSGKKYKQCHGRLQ
Sequence of Sialic acid-binding Ig-like lectin 9 (Homo sapiens) (Q9Y336 whole entry): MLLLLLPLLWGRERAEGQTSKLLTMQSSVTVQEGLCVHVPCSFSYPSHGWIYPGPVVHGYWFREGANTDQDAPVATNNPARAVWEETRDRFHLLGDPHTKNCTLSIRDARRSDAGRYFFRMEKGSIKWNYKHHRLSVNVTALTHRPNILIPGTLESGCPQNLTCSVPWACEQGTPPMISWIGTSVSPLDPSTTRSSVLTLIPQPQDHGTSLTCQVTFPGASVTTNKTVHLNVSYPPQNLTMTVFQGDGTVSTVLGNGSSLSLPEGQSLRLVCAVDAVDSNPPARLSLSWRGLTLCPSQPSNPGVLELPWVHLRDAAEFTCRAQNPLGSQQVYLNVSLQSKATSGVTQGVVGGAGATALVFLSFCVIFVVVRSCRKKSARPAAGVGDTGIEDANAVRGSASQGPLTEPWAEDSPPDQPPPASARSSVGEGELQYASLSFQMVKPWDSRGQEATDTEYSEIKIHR

| Structure (SMILES) | Percent Effect [1] [%] | Percent Effect [2] [%] | Percent Effect [3] [%] | Percent Effect [4] [%] | Percent Effect [5] [%] | Percent Effect [6] [%] | Percent Effect [7] [%] | Percent Effect [8] [%] | Percent Effect [9] [%] | Percent Effect [10] [%] |
| --- | --- | --- | --- | --- | --- | --- | --- | --- | --- | --- |
| CN1CC(c2ccccc2)CC12CCN(C(=O)c1c(Cl)cnn1C)CC2 (stereo not given) | -3.22 | 5.41 | 9.49 | 8.05 | 10.8 | 10.3 | -5.06 | 5.85 | 14.6 | -3.11 |
| Cc1cccc(C(=O)N2CCC(Cc3cnc4[nH]ccc4c3)CC2)n1 | -4.68 | 12 | -0.292 | -3.35 | 4.42 | 9.2 | 2.32 | 3.17 | 7.5 | -24.1 |
| CC(=O)NC1CCCN(C(=O)NCc2cccnc2N(C)C)C1 (stereo not given) | -1.76 | 16 | 3.66 | 0.402 | 6.65 | 11.4 | 11.5 | 8.95 | 15.4 | -11.3 |
| Cc1ccc(C(=O)N2CCN(CCc3cccs3)CC2)c(=O)[nH]1 | -2.8 | 2.56 | -0.768 | -1.6 | 8.61 | -2.65 | 24.3 | 3.35 | 10.8 | -2.19 |
| O=C(NCCC1=CCCCC1)C1CCN(c2ccc3nncn3n2)CC1 | -2.89 | 10.8 | -2.17 | -0.485 | -2.45 | 11.1 | 28.5 | 4.79 | 14.6 | 2.87 |
| CC(NC(=O)N1CCN(c2ccc(Cl)cc2)CC1)C(=O)N1CCSCC1 (stereo not given) | -6.05 | 8.11 | 0.915 | -2.04 | 0.35 | 17.8 | 13.2 | 5.85 | 12.2 | -1.19 |
| CN1CCN(c2cc(CNC(=O)c3ccc(=O)[nH]n3)ccn2)CC1 | -0.863 | 12.8 | -10.3 | -2.16 | 9.43 | 9.81 | 23.3 | 6.22 | 18.1 | -2.33 |
| Cc1n[nH]c(C)c1C1COCCN1C(=O)c1cc(Cl)c[nH]1 (stereo not given) | -1.38 | 2.56 | 3.4 | -3.47 | 9.02 | -1.96 | 15 | -2.39 | 1.21 | 2.03 |
| COc1ccc(C(=O)N2CC[C@H](CO)[C@H](O)C2)c(C)c1 | -7.05 | 5.41 | 10.7 | 9.02 | 16.4 | 10.1 | 0.399 | 7.98 | 9.76 | -7.71 |
| CCC1c2ccsc2CCN1C(=O)NCCNc1ncccn1 (stereo not given) | 0.216 | 15.4 | -5.88 | 6.29 | 6.15 | 9.3 | 10 | 6.22 | 22.9 | -7.01 |
| Cc1cnc(CN(C)C2CCN(Cc3ccccc3C#N)C2)o1 (stereo not given) | 0.623 | 13.3 | -5.38 | -5.82 | 3.1 | 18.4 | 2.92 | 3.68 | 7.69 | -11.8 |
| Cc1ccc(-c2nnc(CNCCn3cc(C)cn3)o2)cc1 | 0.127 | 7.79 | 7.81 | -0.56 | 1.02 | 6.67 | -6.58 | 4.9 | 11.8 | -4.71 |
| NC(=O)CC1CCN(C(=O)NCc2ccccc2-n2cccn2)CC1 | -5.04 | 21.3 | 5.25 | -0.602 | -1.77 | 9.41 | 15 | 7.89 | 15.4 | -10.3 |
| Cc1ncc2c(n1)CCN(Cc1nc3ccccc3o1)C2 | -4.63 | 16 | -1.93 | 0.201 | -6.21 | 16 | -5.07 | 7.89 | 25.6 | -11 |
| Cn1ncc(NCc2cccc(COC(C)(C)C)c2)c(Cl)c1=O | -2.67 | 8 | 4.11 | 1.81 | 5.32 | 3.31 | 49.3 | 2.63 | 10.3 | -8.54 |
| CC(C(=O)N1CCCC1)N1CCC(c2nccn2CC2CCC2)CC1 (stereo not given) | -7.94 | 0 | -0.943 | -1.07 | 0.35 | 1.71 | 1.41 | 9.04 | 12.2 | 2.51 |
| CC(C)NC(=O)Nc1ccc(CNCc2cccc(OC(F)F)c2)cc1 | -3.77 | 10.4 | -3.29 | -2.98 | -10 | 24 | 25.1 | 4.9 | 7.06 | -10.9 |
| O=C(NCCn1ccnc1)N1CCN(Cc2cccs2)CC1 | 2.19 | 18.2 | -6.1 | -9.14 | 2.66 | 21.9 | 12.6 | 4.9 | 16.5 | -9.63 |
| OC(COc1ccccc1)CN1CCc2c(ncn2C2CC2)C1 (stereo not given) | -6.24 | 8 | 5.27 | -6.02 | -1.77 | 3.65 | 15.6 | 5.79 | 7.69 | -12.1 |
| CN1CC(=O)N(c2cnn(C)c2)CC12CCN(C(=O)c1ccsc1)C2 (stereo not given) | -5.41 | 1.3 | 3.75 | -6.13 | 2.43 | 6.27 | -0.162 | 2.63 | 2.56 | -2.51 |
| O=C(CSc1ccc(F)c(F)c1)NS(=O)(=O)c1ccc2c(c1)OCCO2 | -1.98 | 2.56 | -9.59 | 0.282 | 1.23 | 3.16 | 12.6 | -4.31 | 8.43 | -1.38 |
| Cc1ccc(CN(C)CC(=O)NC2(C)CCS(=O)(=O)C2)cc1 (stereo not given) | -0.346 | 8 | -1.85 | -2.81 | -1.77 | 7.89 | 21.9 | 10 | 15.4 | -11.2 |
| COc1cccc(OC)c1CN1CCC2(CC(Nc3ccncn3)C2)C1 (stereo not given) | -0.631 | 1.33 | 2.05 | -4.93 | 1.77 | 3.61 | 11.6 | 5.29 | 5 | -14 |
| Cc1cc(CN(C)C(=O)c2ccc(Cl)c(S(C)(=O)=O)c2)no1 | -9.03 | 13.3 | 7.77 | 3.81 | -4.88 | 9.41 | 6.05 | 1.58 | 10.3 | -11.5 |
| CC(C)c1cc(C(F)(F)F)n2nc(CCC(=O)O)nc2n1 | 1.24 | 14.7 | -8.51 | -3.94 | 2.65 | 10.5 | 19.8 | 6.35 | 7.5 | -17.9 |
| O=C(c1ccc(F)cc1Cl)N1CCC(Nc2cccnn2)CC1 | -3.11 | 18.2 | 7.17 | 5.41 | -4.71 | 7.37 | 15.6 | 5.88 | 18.8 | -15.5 |
| COc1ccc(CC(=O)N2CCCC(n3cc(C)cn3)C2)cc1F (stereo not given) | -2.21 | -2.67 | 3.32 | 0.201 | 2.66 | 4.16 | 3.46 | 2.63 | 2.56 | -4.37 |
